# From PubChem BioAssay
# BoNT A protease – BoNT A light chain protease inhibition; inhibition, % at 10 µM; actives 0.17% (n = 360,000); multiplex microsphere protease substrate cleavage, flow cytometry; AID 588499; note: plate controls were buffer without enzyme for full effect and enzyme alone for no effect
# BoNT-F LC inh – inhibitors of Botulinum neurotoxin F light chain protease; Multiplex microsphere protease cleavage assay, flow cytometry; inhibition, % at 10 µM; actives 0.22% (n = 360,000); AID 588497; in the data active = inhibition above about 35%, passing the limit was not always enough; inconclusive = no clear call, values can overlap the other calls; note: plate controls were buffer without enzyme for full effect and enzyme alone for no effect
# Bead autofluor – compound fluorescence in toxin protease inhibitor counterscreen; compound autofluorescence counterscreen, microsphere flow cytometry; hits give high values; fluorescence intensity (test concentration not listed); actives 3.1% (n = 360,000); in the data active = fluorescence intensity above about 16000; inconclusive = no clear call, values can overlap the other calls
# GDH-TPI inh – counter-screen for M. tuberculosis FBA inhibitors: GDH-TPI coupled enzymes; AID 588335; actives 1.2% (n = 360,000); GDH-TPI coupled enzyme counterscreen, NADH absorbance; inhibition, % at 4.8 µM; in the data active = inhibition above about 30%;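 note: 0% = DMSO wells and 100% = wells lacking the enzyme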
# Anthrax LF inh2 – blocks Bacillus anthracis lethal factor protease; P15917; multiplex microsphere protease cleavage assay, LF; inhibition, % at 10 µM; actives 0.12% (n = 360,000); AID 588501; note: plate controls were buffer without enzyme for full effect and enzyme alone for no effect
# Mtb FBA inh – Mtb fructose-bisphosphate aldolase inhibition; P9WQA3; purified M. tuberculosis FBA, fluorescence read-out; inhibition, % at 1 µM; actives 2.3% (n = 360,000); in the data active = inhibition above about 27%;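 note: 0% = vehicle and 100% = reference inhibitor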
# Target sequence (P9WQA3 whole entry, looked up): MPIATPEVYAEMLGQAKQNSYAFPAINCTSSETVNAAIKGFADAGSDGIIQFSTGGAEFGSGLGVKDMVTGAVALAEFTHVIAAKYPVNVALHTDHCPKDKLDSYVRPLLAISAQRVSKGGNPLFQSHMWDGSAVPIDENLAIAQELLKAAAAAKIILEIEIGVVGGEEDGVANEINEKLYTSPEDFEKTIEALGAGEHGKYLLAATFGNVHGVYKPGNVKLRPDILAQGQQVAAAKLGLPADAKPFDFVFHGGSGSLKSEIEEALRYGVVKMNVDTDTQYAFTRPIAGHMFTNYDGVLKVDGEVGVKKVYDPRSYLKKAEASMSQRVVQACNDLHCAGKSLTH
# Starred values were filed as active, the others as inactive; ? = inconclusive; / = not tested or not shown. An excerpt weighted towards active compounds, which were near 6.7% of everything screened. Cut-off read from the data, not from the text of the source, unless noted: active = inhibition above about 30%; inconclusive = no clear call, values can overlap the other calls; inactive = below that.
SMILES,BoNT A protease,BoNT-F LC inh,Bead autofluor,GDH-TPI inh,Anthrax LF inh2,Mtb FBA inh
Cc1ccc(/C(N)=N/OC(=O)CCC2CCCCC2)cc1,-2,-5,16562*,3,-2,-3
CCc1ccc2c(c1)c(N=NC1=NC(=O)CS1)c(O)n2CC,1,-1,2460,31*,0,-8
COc1ccc(-c2cnc(N)nc2-c2ccc(OCc3ccccc3)cc2O)cc1,0,0,4623,7,0,0
Cc1ccc(Cn2cccc(NC(=O)CCC3CCCC3)c2=O)cc1,1,1,6030,2,-4,3
CCN(CCO)c1cc(Cl)nc(SC)n1,-4,-7,24730*,13,-2,-1
C/C(N)=C(/C#N)C(=O)CSc1nnc(-c2ccccc2Br)o1,-1,-21,4690,3,-5,-3
CC(C)Cc1ccc(-c2cc(=O)[nH][nH]2)cc1,0,2,4511,-1,-4,-2
CCC(=Nc1ccc2c(c1)CCC2)c1c(O)n(C2CCCCC2)c(=O)[nH]c1=O,?,0,22000*,25,0,1
CC1=NN(c2ccccc2)C(=O)/C1=C/C=C/c1ccccc1,0,-4,2481,24,-3,-2
O=C1CCC/C1=C/Nc1cccc(F)c1,/,/,/,35*,/,-1
Cc1cc(Br)c2c(c1)/C(=C/C(=O)c1cccs1)C(=O)N2,-1,-1,5134,9,-2,-2
Cc1ccccc1OCCC(=O)OCC(=O)NC1CCCC1,0,-4,?,-2,-2,-1
Cc1ccc(NC(=O)NCCCN2CCCC2=O)cc1C,-2,3,4794,2,-6,0
Cc1cc(C)n(CC(O)COCc2ccccc2)n1 (stereo not drawn),?,-3,20483*,-1,-1,1
Cc1ccccc1-c1ccc(=O)n(CC(=O)Nc2ccc(N3CCOCC3)cc2)n1,?,-1,20524*,-6,-2,0
CC(C)CCC(CCN1CCOCC1)c1ccc2c(c1)OCO2 (stereo not drawn),-1,0,20867*,-8,-2,7
COc1ccc2[nH]c3c(c2c1)CC(C)NC3=O (stereo not drawn),/,/,/,15,/,121*
CCC(C)NC(=O)CCS(=O)(=O)c1ccc2c(c1)n(C)c(=O)c(=O)n2C (stereo not drawn),1,-8,3967,22,-8,7
O=C(/C=C/NCc1cccnc1)c1ccc(Br)cc1,-5,?,3540,54*,-35,-3
N#Cc1c(SCC(=O)Nc2ccc(Cl)cc2Cl)sc2c(O)cc(=O)[nH]c12,0,-9,3868,33*,-7,1
Cc1cccc(NC(=O)/C(=C/c2cccc([N+](=O)[O-])c2)NC(=O)c2cccs2)c1,0,-2,2084,15,0,0
COc1cccc(OCC(Cn2c(C)nc3ccccc32)OC(C)=O)c1 (stereo not drawn),-1,-4,2217,-5,0,-1
CCOc1ccccc1N1CCN(Cc2c(C)n(C)n(-c3ccccc3)c2=O)CC1,0,1,4145,-6,-1,1
CSc1ccc(NC(=O)N2CCN(c3nc4ccccc4s3)CC2)cc1,?,-10,21539*,-2,-4,0
O=C1N/C(=N\S(=O)(=O)Cc2ccccc2)S/C1=C/c1cc([N+](=O)[O-])ccc1O,2,-13,?,39*,?,-34
SMILES,BoNT A protease,BoNT-F LC inh,Bead autofluor,GDH-TPI inh,Anthrax LF inh2,Mtb FBA inh
Cc1ccc(C(=O)N2CCN(S(=O)(=O)c3ccccc3)CC2)cc1,-4,-11,3129,3,-2,2
COc1cccc(/C=N/NC(=O)c2ccc3nc[nH]c3c2)c1,2,?,3476,12,2,-1
COc1ccc2[nH]c(C(=O)N/N=C/c3ccccc3OC)cc2c1,-3,-9,3869,38*,0,5
Cc1nc(SCc2c(F)cccc2Cl)n[nH]1,6,8,19718*,-13,-3,2
N#Cc1nc(Cc2ccccc2)oc1N1CCN(c2ccccc2)CC1,0,-7,10460,-2,-4,-1
COC(=O)c1ccc(-n2c(C)cc(/C=N/n3cnnc3)c2C)cc1,1,0,3597,15,0,2
COc1cc(Cl)c(C)cc1NC(=O)COC(=O)C(NS(=O)(=O)c1ccc(Cl)cc1)C(C)O (stereo not drawn),1,3,10174,3,-2,-3
